Screens as filed in PubChem.
Rows were chosen to be rich in hits. Some 3% of all compounds tested hit in one or more screens of this group.
PPC-1+TRAIL kill – compounds killing PPC-1 cancer cells with TRAIL present (potentiator screen, no TRAIL-free arm). PPC-1 cells + TRAIL, ATPLite viability luminescence. cell killing (% activity), % at 4 µM or 5 µM. actives 0.41% (n = 220,000). AID 1443;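 active = cell killing above 50% in the first pass at 4 µM, then a duplicate retest at 5 µM averaging 50% or more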;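 note: plate controls were cells with TRAIL plus DMSO for no effect and medium-only wells lacking cells for full effect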
SENP6 block – blocks the human protease SENP6. Q9GZR1. Recombinant SENP6 catalytic domain, aminoluciferin luminescence. inhibition, % at 10 µM. actives 1.8% (n = 330,000);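 active = inhibition above about 50% at the single tested dose, limit read from the data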;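 note: plate controls were DMSO wells with enzyme for no effect and DMSO wells lacking enzyme for full effect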
SENP8 block-1 – blocks human SENP8 cleavage of Nedd8 substrate | AID 602440 | recombinant SENP8, Nedd8 substrate fluorescence | actives 0.64% (n = 360,000) | inhibition, % at 20 µM | Q96LD8; in the data active = inhibition mostly above about 40%, no sharp cut-off; inactive = mostly below about 27%
Target sequence (Q96LD8 whole entry, looked up): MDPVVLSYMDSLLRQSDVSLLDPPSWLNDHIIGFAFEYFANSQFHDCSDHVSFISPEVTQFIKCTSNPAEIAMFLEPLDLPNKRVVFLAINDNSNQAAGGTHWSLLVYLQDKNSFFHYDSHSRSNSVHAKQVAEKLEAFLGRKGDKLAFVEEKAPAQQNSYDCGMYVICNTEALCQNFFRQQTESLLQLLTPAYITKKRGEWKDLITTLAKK
SENP7 block – inhibitors of human SENP7 protease; Q9BQF6; recombinant SENP7, Z-RLRGG-aminoluciferin luminescence, 40 min; inhibition, % at 5 µM; actives 1.5% (n = 330,000); AID 434973;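 active = inhibition above about 50% at the single test dose, limit read from the data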;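 note: plate controls were DMSO with enzyme for no effect and no enzyme buffer wells for full effect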
Target sequence (Q9BQF6 706-1050 limits assumed): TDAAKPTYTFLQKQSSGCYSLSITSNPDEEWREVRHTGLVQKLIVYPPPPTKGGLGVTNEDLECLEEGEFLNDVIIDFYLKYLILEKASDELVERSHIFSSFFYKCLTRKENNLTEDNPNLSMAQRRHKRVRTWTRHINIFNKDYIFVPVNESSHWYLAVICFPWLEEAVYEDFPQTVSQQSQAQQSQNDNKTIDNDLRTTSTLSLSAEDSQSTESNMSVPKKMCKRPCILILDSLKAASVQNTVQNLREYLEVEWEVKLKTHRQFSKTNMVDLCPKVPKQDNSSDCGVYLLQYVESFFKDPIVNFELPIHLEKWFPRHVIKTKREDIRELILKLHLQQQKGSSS
SENP8 block-2 – inhibitors of human SENP8 protease; purified SENP8, Z-RLRGG-aminoluciferin cleavage, luminescence; AID 2540; Q96LD8; actives 1.2% (n = 330,000); inhibition, % at 10 µM; in the data active = inhibition above about 50%
C8 TRAIL sens – sensitizes caspase-8 expressing cells to TRAIL; actives 1% (n = 360,000); inhibition (viability loss, TRAIL sensitization), % at 10 µM; AID 624354; NB7+C8 cells + TRAIL, ATPlite viability luminescence;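 active = compounds causing at least 50% loss of cell viability in the single-dose screen, relative to plate controls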
SENP8 confirm – confirmation of human SENP8 protease inhibitors | shares compounds with SENP7 block | Recombinant SENP8, Z-RLRGG-aminoluciferin luminescence, 60 min | inhibition, % at 12.5 µM | actives 40% (n = 6,200) | AID 488912;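 active = mean inhibition across replicates above about 50%, limit read from the data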
SENP6 confirm – human SENP6 inhibition, confirmed. recombinant SENP6, Z-RLRGG-aminoluciferin luminescence. shares compounds with SENP7 block. inhibition, % at 12.5 µM. actives 58% (n = 6,200). AID 488915
SENP7 confirm – human SENP7 inhibition, confirmed; shares compounds with SENP7 block; recombinant SENP7, Z-RLRGG-aminoluciferin luminescence, 40 min; inhibition, % at 12.5 µM; actives 69% (n = 6,200); AID 488917
Casp3 SENP sel – caspase-3 inhibition (SENP selectivity assay) | purified caspase-3, Z-DEVD-aminoluciferin luminescence, 60 min | AID 488918 | inhibition, % at 12.5 µM | shares compounds with SENP7 block | actives 60% (n = 6,200);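 active = mean inhibition above about 50%, limit read from the data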;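 note: plate controls were enzyme with DMSO for no effect and wells without caspase-3 for full effect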
Luc interf – luminescence interference (SENP counter-screen). inhibition, % at 12.5 µM. actives 39% (n = 6,200). shares compounds with SENP7 block. Pre-incubated SENP8/Z-RLRGG-aminoluciferin, luciferase luminescence interference;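 active = mean inhibition above about 50% when retested at one dose, limit read from the data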;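 note: plate controls were DMSO wells with completed reaction for no effect and substrate without enzyme for full effect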
* hit, by the source's call; i = inactive; . = no result shown.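 Rule for the calls, unless noted: active = mean inhibition above about 50% in the one-dose retest (limit read from the data); inactive = the rest.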

SMILES | PPC-1+TRAIL kill | SENP6 block | SENP8 block-1 | SENP7 block | SENP8 block-2 | C8 TRAIL sens | SENP8 confirm | SENP6 confirm | SENP7 confirm | Casp3 SENP sel | Luc interf
O=C(O)c1ccc(COc2ccc3c4c(c(=O)oc3c2)CCC4)o1 | -26 | 82* | -193 | 93* | 91* | 3 | 94* | 95* | 100* | 65* | 94*
O=c1nccc(Nc2ccccc2)[nH]1 | -6 | 7 | 17 | -2 | -1 | 2 | . | . | . | . | .
Cc1ccc(-c2nc3cc(NC(=O)C(C)C)ccc3o2)cc1C | 22 | 95* | -280 | 98* | 92* | 37 | 5 | 23 | 12 | 77* | 3
CCCCn1c(N)c(N(CCOC)C(=O)CC(NC(=O)c2ccccc2)c2ccccc2)c(=O)[nH]c1=O (stereo unspecified) | . | 9 | -5 | -5 | 4 | -4 | . | . | . | . | .
COc1ccc(NC(=O)c2csc3c2CCCC3)cc1 | 22 | 43 | 6 | 50* | 25 | 17 | -4 | 24 | 75* | 37 | 17
Cc1ccc(/C=C/c2nnc(-c3cccc(C)c3)o2)cc1 | 4 | 80* | -273 | 13 | 68* | 4 | 3 | 0 | -2 | -2 | -3
N#CCC(=O)Nc1ccc(C(=O)OCC(=O)C23CC4CC(CC(C4)C2)C3)cc1 | . | -5 | -91 | -5 | -4 | 5 | . | . | . | . | .
N/C(=N\OC(=O)c1ccccc1Br)c1cccc([N+](=O)[O-])c1 | . | 85* | 24 | 82* | 66* | 27 | 59* | 52* | 83* | 51* | 66*
CCOC(=O)COc1cc(N)c(Cl)cc1Cl | 11 | -39 | -14 | 0 | 80* | -1 | 2 | -1 | -4 | -1 | -6
Oc1ccccc1/C=N/Nc1cccc2cccnc12 | -8 | 92* | -61 | 88* | 87* | 26 | 92* | 96* | 101* | 80* | 43
CCCNC(=O)C(Sc1ccccc1)c1ccccc1 (stereo unspecified) | -1 | -6 | 15 | 3 | -2 | -5 | . | . | . | . | .
COc1ccc(NC(=O)Cc2ccccc2)cn1 | 3 | 3 | 9 | -5 | 7 | -1 | . | . | . | . | .
CC(=O)Nc1ccc(-c2ccnc3c2CC(C(=O)Nc2cccc(C(F)(F)F)c2)O3)cc1 (stereo unspecified) | . | . | -14 | . | . | 2 | . | . | . | . | .
COC(=O)c1ccc(/C=C/c2nc3ccccc3c(=O)[nH]2)cc1 | . | 89* | -321 | 96* | 85* | 53* | 29 | 24 | 52* | 63* | -4
CCc1nc2ccc(C(=O)Nc3ccc(C(=O)N(C)C)cc3)cn2c1N(C)CCCc1ccccc1 | . | . | -22 | . | . | -5 | . | . | . | . | .
COc1ccc(CCNC(=O)CCNS(=O)(=O)c2cccc3nsnc23)cc1OC | 10 | -7 | 5 | 13 | 6 | 24 | . | . | . | . | .
CC(=O)OCC1OC(n2c(S)c(C#N)c(-c3ccccc3)c(C#N)c2=O)C(OC(C)=O)C(OC(C)=O)C1OC(C)=O (stereo unspecified) | . | . | -127 | . | . | 12 | . | . | . | . | .
CCn1c(Cc2ccccc2)nnc1SCC(=O)c1c(N)n(C2CC2)c(=O)[nH]c1=O | . | -8 | 8 | 1 | -6 | -1 | . | . | . | . | .
C/C(CC(=O)Nc1ccccn1)=N\NC(=O)C(=O)Nc1cccc(C)c1 | 11 | 8 | 7 | 0 | -5 | 8 | . | . | . | . | .
O=C(Nc1ccc(-c2nc3ccccc3o2)cc1)c1ccc(N2CCOCC2)c([N+](=O)[O-])c1 | 5 | -28 | -24 | -3 | -5 | 43 | . | . | . | . | .
O=C(CCCNC(=O)c1ccc(Cl)cc1)Nc1nccs1 | . | -2 | 4 | 2 | -2 | -7 | . | . | . | . | .
Cc1csc(NC(=O)c2ccc(Br)s2)n1 | . | 55* | -19 | 26 | 30 | 14 | 46 | 43 | 77* | 48 | 26
Cc1ccc(OCCn2ncc3ccccc3c2=O)c(C)c1 | . | -14 | 14 | -4 | -6 | 11 | . | . | . | . | .
O=C(O)c1cccc(Nc2ccnc(Nc3cccc(C(=O)O)c3)n2)c1 | . | 94* | 19 | 98* | 90* | -1 | 96* | 98* | 102* | 95* | 77*
N/C(=N/OC(=O)c1ccccc1F)c1nonc1N | 16 | 98* | 21 | 98* | 93* | 1 | 95* | 95* | 101* | 97* | 96*
SMILES | PPC-1+TRAIL kill | SENP6 block | SENP8 block-1 | SENP7 block | SENP8 block-2 | C8 TRAIL sens | SENP8 confirm | SENP6 confirm | SENP7 confirm | Casp3 SENP sel | Luc interf
O=C1/C(=C/c2ccco2)CCc2ccccc21 | 9 | 87* | -50 | -1 | 75* | 23 | 97* | 99* | 102* | 96* | 94*
O=C(O)c1cc(N=Nc2c(O)[nH]c3ccc([N+](=O)[O-])cc23)ccc1Cl | . | 54* | 30 | 49 | 65* | 3 | 44 | 25 | 21 | 28 | 38
Cc1ccnc(NC(=O)c2cccc(OC(F)F)c2)n1 | . | -27 | 1 | 5 | 0 | 9 | . | . | . | . | .
O=C(Nc1ccc(-c2n[nH]c(=S)o2)cc1)c1ccccc1Br | . | 80* | -154 | 20 | 49 | 1 | 57* | 54* | 80* | 74* | 62*
Cn1cccc1/C=C1\SC(=Nc2ccc(O)cc2)NC1=O | 1 | 0 | 14 | 4 | -11 | 4 | . | . | . | . | .
O=C(Nc1ccccc1Cl)c1c(F)c(F)c(F)c(F)c1F | . | 0 | 2 | -6 | -9 | 19 | . | . | . | . | .
CCOc1cc(C)c(Cl)cc1S(=O)(=O)N(CC)CC | 25 | 3 | 15 | -5 | 63* | -1 | 4 | 10 | 11 | 3 | 4
COc1cccc(/C(C)=N/N=C(\C)c2cccc(OC)c2)c1 | . | 81* | 13 | 66* | 61* | -21 | 43 | 56* | 85* | 55* | 41
CCN(C(=S)Nc1cccnc1)c1cccc2ccccc12 | 26 | 87* | -376 | 54* | 51* | -2 | -8 | -4 | -1 | -1 | -5
N/C(=N\OC(=O)c1ccc(Cl)cc1)c1nonc1N | 26 | 97* | 0 | 100* | 94* | -4 | 98* | 100* | 103* | 98* | 95*
COc1ncccc1-c1nnn(-c2ccccc2)n1 | 17 | 84* | 11 | 87* | 81* | 22 | 85* | 88* | 98* | 91* | 84*
COc1cccc(/C=N/Nc2ccc([N+](=O)[O-])cc2)c1O | . | 70* | -69 | 78* | 61* | -13 | 20 | 67* | 98* | 50* | 5
COc1cc(/C=C(/C#N)c2nc3ccccc3c(=O)[nH]2)ccc1O | 20 | 94* | -16 | 87* | 84* | -4 | 13 | 22 | 24 | 62* | 11
